Compounds with a hit are over-represented: about 10% of the library has one in this group of screens.
GLS inh: qHTS for Inhibitors of Glutaminase (GLS); Glutaminase kidney isoform, mitochondrial (Homo sapiens), O94925; GLS enzymatic activity, qHTS titration; Potency, µM (top dose mostly 45.5 µM), hits mostly inhibitors; actives 0.21% (n = 410,000); AID 624170, 2012
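hKGA; 45 mM KH2PO4 pH 8.2 + 0.02% Tween-20; cpd via pin tool; 1 mM Gln soln; GluOx/HRP/Amplex Red; RT 30 min; fluor. t0 & final.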
G9a block: qHTS Assay for Inhibitors of Histone Lysine Methyltransferase G9a. Histone-lysine N-methyltransferase EHMT2 (Homo sapiens), Q96KQ7. G9a H3K9 monomethylation, AlphaScreen, 2 h. Potency, µM (highest dose often 102 µM), most hits filed as inhibitors. actives 8.8% (n = 350,000). AID 504332, 2011; further: nearly all actives have a fitted effect of over 75% in size
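Using a bead-based AlphaScreen, monomethylated H3K9 product from 2 h room-temperature reactions (G9a 20 nM, peptide 500 nM, SAM 20 uM) was detected with 0.5 ug/mL rabbit anti-H3K9me1 antibody.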
HP1b binding inh: HTS for Inhibitors of HP1-beta Chromodomain Interactions with Methylated Histone Tails; AID 540317, 2011; Potency, µM (highest dose often 114 µM), hits mostly inhibitors; actives 0.56% (n = 390,000); AlphaScreen HP1-beta / biotin-H3K9me3 peptide binding; Chromobox protein homolog 1 (Homo sapiens), P83916; further: nearly all actives have a fitted effect of over 70% in size
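HP1-beta protein (50 nM final) preincubated 30 min at room temperature with biotinylated H3(1-18)K9me3 peptide (50 nM) in PBS pH 7.4, 0.01% Tween-20, then compound added for 30 min. AlphaScreen streptavidin donor/nickel chelate acceptor beads (10 ug/mL final), 30 min dark, luminescence read.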
BAZ2B inh: qHTS Assay for Inhibitors of BAZ2B; Potency, µM (doses to about 114 µM), hits mostly inhibitors; AlphaScreen BAZ2B-H3K14Ac peptide displacement; actives 4.4% (n = 360,000); Bromodomain adjacent to zinc finger domain protein 2B (Homo sapiens), Q9UIF8; further: nearly all actives have a fitted effect of over 60% in size
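Complex of BAZ2B and biotin-H3K14Ac (50 nM apiece) forms over 30 min at RT, then faces library compounds up to 110 uM for another 30 min; AlphaScreen beads added, 20 min dark incubation, luminescence read.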
JMJD2A Tudor inh: qHTS Assay for Inhibitors of JMJD2A-Tudor Domain; Lysine-specific demethylase 4A (Homo sapiens), O75164; AlphaScreen JMJD2A-Tudor / H3K4me3 peptide binding; Potency, µM (titrated, usually from 114 µM), actives largely listed as inhibitors; actives 4.4% (n = 390,000); AID 504339, 2011; further: nearly all actives have a fitted effect of over 50% in size
Of the large screens only hits and unclear results are named; the others gave an inactive call; ! = not active in a repeat. The call rests on the fitted dose curve; in most records, active means well fitted curve in the direction sought with a large enough effect; inconclusive means small, poorly fitted or top-dose-only effect, or another doubt; inactive means no such curve, though single readings can be large; an effect the other way counts as inactive or inconclusive.

CCc1cc2cc(C)ccc2nc1SCC(=O)N1CCN(C(=O)c2ccco2)CC1	G9a block inconclusive, BAZ2B inh inconclusive, JMJD2A Tudor inh inconclusive
O=[N+]([O-])c1ccc2nonc2c1Nc1cccc(F)c1	BAZ2B inh inconclusive, JMJD2A Tudor inh inconclusive
CCCN(C(=O)c1ccc(N2CCCC2=O)cc1)c1c(N)n(Cc2ccccc2)c(=O)[nH]c1=O	none
O=C(CSC(=S)N1CCOCC1)Nc1nc(=O)c2ccccc2s1	G9a block 4µM (no result: GLS inh, HP1b binding inh, JMJD2A Tudor inh)
CC1CCc2c(nc3nc[nH]n3c2=O)C1 (stereo not given)	none
Cc1ccc(CSc2nc3nc(C)cc(C)n3n2)cc1	none (no result: G9a block)
COc1ccc(C2c3c(-c4ccccc4O)n[nH]c3C(=O)N2Cc2ccco2)cc1 (stereo not given)	BAZ2B inh 35.5µM, JMJD2A Tudor inh inconclusive
O=C(Nc1nc(=O)c2ccccc2s1)c1ccc(F)cc1	G9a block 1.8µM, BAZ2B inh inconclusive, JMJD2A Tudor inh inconclusive
COc1cc2nc(N3CCN(C(=O)OCc4ccccc4)C(C(=O)NC(C)(C)C)C3)nc(N)c2cc1OC (stereo not given)	G9a block 5.6µM! (no result: GLS inh, HP1b binding inh, BAZ2B inh, JMJD2A Tudor inh)
COc1n[nH]c(C(=O)Nc2nc3ccccc3s2)c1[N+](=O)[O-]	G9a block 14µM, BAZ2B inh 56µM
CSc1ccccc1NC(=O)C1=CC(c2cccs2)=NS(=O)(=O)N1C	G9a block 35µM, JMJD2A Tudor inh inconclusive
Cc1cccc(OCCN2CCOCC2)c1C	G9a block inconclusive
COc1ccc2c(c1)cc(C(=O)N[C@@H](CCSC)C(=O)N1CCC[C@H]1C(=O)O)n2C	none
COc1ccc(NC2CCCN(C(=O)COc3ccc(C)cc3)C2)cc1 (stereo not given)	G9a block 16µM, BAZ2B inh inconclusive, JMJD2A Tudor inh inconclusive
COCCn1c(C)cc(C(=O)CSc2cc(C)c3ccc(OC)cc3n2)c1C	G9a block 71µM, JMJD2A Tudor inh inconclusive
Nn1c(SCCOc2ccccc2)nnc1-c1cccnc1	G9a block 50µM
CCc1ccccc1NC(=O)NNC(=O)c1ccc2ccccc2c1O	none
CN(C)c1ccc(-n2c(CCC(=O)O)ccc2-c2ccccc2)cc1	G9a block 11.2µM, HP1b binding inh inconclusive, BAZ2B inh 28.2µM, JMJD2A Tudor inh 50.1µM
CCCn1c(=O)[nH]c(=O)c2c1nc(-c1ccc(OC(F)(F)C(F)C(F)(F)F)cc1)n2CCOC (stereo not given)	G9a block 25µM
O=C(Nc1sc2c(c1C(=O)NCc1ccco1)CCCC2)c1ccc2c(c1)OCO2	none
Cc1cccc(C(=O)NC2CCN(C(=O)NCc3ccccc3)CC2)c1	G9a block 11µM, JMJD2A Tudor inh inconclusive
Cc1ccc(NC2CCCN(C(=O)c3cccnc3)C2)cc1C (stereo not given)	none
Nc1ccc(-c2nc3ccc(N)cc3o2)cc1	none
OCCNCCOCCOc1ccccc1-c1ccccc1	G9a block 8.91µM, HP1b binding inh inconclusive, BAZ2B inh inconclusive, JMJD2A Tudor inh 3.16µM
COc1ccc(Cn2c(=O)c3c(nc(NCCO)n3C)n(C)c2=O)cc1	none
Cc1cc(N2CCC(C)CC2)nc(SCC(=O)c2ccccc2)n1	none
O=c1[nH]nc(SCc2nc3ccccc3s2)n1C1CC1	G9a block 7.94µM
Cc1nn2c(=S)[nH]nc2[nH]c1=O	GLS inh inconclusive, G9a block 7.08µM, JMJD2A Tudor inh 28.2µM (no result: BAZ2B inh)
CCOc1ccc(CNC(=O)Cc2ccc(NC(=O)N3CCSc4ncccc43)cc2)cc1	none
O=C(O)CCc1ccc(-c2cccs2)n1-c1ccc(C(=O)O)cc1	G9a block 14.1µM, JMJD2A Tudor inh inconclusive
COc1ccc(C(=O)CC(=O)c2ccccc2O)cc1	none
O=C(N/N=C/c1ccc(F)cc1)c1cc(-c2ccco2)nc2ccccc12	GLS inh 10µM, G9a block inconclusive, HP1b binding inh 22µM, BAZ2B inh 2.8µM, JMJD2A Tudor inh inconclusive
c1ccc(N2CCN(C3CC4CCC3C4)CC2)cc1 (stereo not given)	G9a block 79µM
O=C(CCCN1CCN(c2ccccc2)CC1)c1ccc(F)cc1	none (no result: G9a block, HP1b binding inh, BAZ2B inh, JMJD2A Tudor inh)
S=c1nc(-c2ccccc2Br)[nH][nH]1	G9a block 0.79µM, HP1b binding inh inconclusive, JMJD2A Tudor inh 0.79µM
O=C(CSc1nnc(NC(=O)c2ccccc2F)s1)Nc1ccccc1F	none
COc1ccc(CN2CCC(C(N)=O)CC2)cc1OCc1ccccc1	HP1b binding inh inconclusive, BAZ2B inh inconclusive, JMJD2A Tudor inh 31.6µM (no result: G9a block)
Cc1ccc(S(=O)(=O)c2cc(O)ccc2O)cc1C	G9a block 50µM
COc1ccc(OC)c(N(CC(=O)Nc2ccc3c(c2)OCO3)S(=O)(=O)c2ccccc2)c1	none
CSc1ncc(C(=O)Nc2ccccc2C(=O)c2ccccc2)c(C(F)(F)F)n1	none
Cc1cccc(NC(=O)CN(C)S(=O)(=O)c2ccccc2)n1	none
O=C(CSc1nc2ncccc2[nH]1)NC1CCCC1	G9a block 22µM
O=C(c1cc(-n2cnnc2)ccc1Cl)N1CCN(c2nc(-c3ccccc3)cs2)CC1	HP1b binding inh inconclusive, JMJD2A Tudor inh 56µM
Nc1scc2c(C(=O)O)nn(-c3ccccc3)c(=O)c12	BAZ2B inh inconclusive, JMJD2A Tudor inh 79.4µM
O=C(CCN1CCN(c2ccccc2)CC1)N/N=C/c1ccc(O)c(O)c1O	GLS inh inconclusive, G9a block 8.9µM, HP1b binding inh 28µM, BAZ2B inh 8.9µM, JMJD2A Tudor inh 40µM
CCc1nc(N2CCN(C(=O)CCl)CC2)c2c3c(sc2n1)CC(C)CC3 (stereo not given)	G9a block 79µM
CCOC(=O)C1CCN(C(=O)c2ccc(Cl)c(Cl)c2)CC1	G9a block inconclusive
Cc1nn(-c2ccccc2)c(=S)n1-c1ccccc1	none
COc1ccc(CC(=O)n2[nH]c(=O)ccc2=O)cc1OC	GLS inh 10µM, G9a block 1.12µM, HP1b binding inh 8.91µM, JMJD2A Tudor inh 8.91µM
O=C(c1ccccc1)N1CCN(Cc2c[nH]c3ccccc23)CC1	none
COc1ccc(C)cc1Nc1n[n+](C)c(-c2c3ccccc3cc3ccccc23)s1	G9a block 44.7µM
Cc1ccc(C)c(NC(=O)CN(C)C(=O)c2ccc(-c3ccc(Cl)cc3)o2)c1	none

Bioassay records from PubChem.
